What all share (test): NCI-60 one-dose screen, 48 h (100 = growth as untreated, 0 = no growth, -100 = all killed)
Holding throughout (conditions): 10 µM unless noted

Assay [1] concerns NCI-H23 lung.
Assay [2] deals with NCI-H226 lung.
For assay [3], the system named is NCI-H322M lung.
Assay [4] has as its system HOP-62 NSCLC.
Assay [5] relates to NCI-H460 lung.
Assay [6] concerns HOP-92 NSCLC.
The test system of assay [7] is NCI-H522 lung.
Assay [8] has as its system A549/ATCC NSCLC.
Assay [9] concerns 786-0 renal.
In assay [10] the test system is COLO 205 colon.

Each structure is given as a SMILES string. This is part of a sample that, as a whole, favours compounds with a hit. Of some 83,000 tested, about 20% had one in any assay.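 Results are percent growth after 48 hours of single-concentration exposure. 100 means growth as in untreated cells, lower positive values show inhibition; negative values down to -100 show cell death.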 Unmarked numbers belong to inactive results. The source made the active and inactive calls. The calls were made as follows: active = growth percent below 10; inactive = the rest.

As for `O=C1CC(=NCC(=O)n2c(-c3ccccc3)nc3ccccc32)NN1`, the growth in assay [1] is 91.8%; in assay [2], 90.2%; in assay [3] it was 103%; in assay [4] it was 89%; in assay [5] it was 100%; in assay [6] it was 99.5%. For the same molecule, the growth in assay [7] was 84.5%; in assay [8], 114%; in assay [9], 107%; in assay [10], 111%.

Take `CC/C=C\C/C=C\C[C@H]1C/C=C2/C(=O)C=C[C@@H]2C/C=C\CCC(=O)O1`: the growth was 12.1% in [1]; -36.1% (active) in assay [2]; 45.3% in [3]; -1.49% (active) in assay [4]; -4.43% (active) in assay [5]; -11.8% (active) in assay [6]. The growth is -69.9% (active) in assay [7], 2.89% (active) in assay [8], -43.7% (active) in assay [9] and -29.9% (active) in assay [10].

In the case of `COc1ccc(O)c(N=Nc2nccs2)c1`, the growth was 87.9% in assay [1]; 92.2% in assay [2]; 91.4% in assay [3]; 94.2% in [4]; 101% in assay [5]; 49.4% in [6]. Moreover, the growth in assay [7] is 88.2%; in assay [8], 91.1%; in [9], 70.6%; in assay [10], 94.8%.

Turning to `CCOc1cc2c(cc1OCC)C(c1cc(OC)c(O)cc1Cl)NCC2` (stereo not given), the growth is 96.7% in assay [1]; 100% in assay [2]; 110% in assay [3]; 98.1% in [4]; 98.4% in assay [5]; 114% in [6]. Also, the growth was 102% in assay [7], 88.6% in [8], 84.1% in assay [9] and -37.4% (active) in assay [10].

Turning to `C=C1C(=O)O[C@H]2[C@H]1CC/C(COC(=O)c1cc3cc(OC)ccc3[nH]1)=C\CC[C@@]1(C)O[C@@H]21`, the growth in [1] was -72.6% (active); in assay [2], -68.3% (active); in [3], -50.8% (active); in [4] it was -68.9% (active); in assay [5], -37% (active); in assay [6] it was -62.7% (active). The growth was -91.4% (active) in assay [7], -73.9% (active) in assay [8], -87.6% (active) in [9] and -71.3% (active) in assay [10].

As for `FC(F)(F)c1nc2c(NCc3ccc(-c4ccccc4)cc3)cccc2[nH]1`, the growth in [1] was 80.8%; in assay [2], 79%; in assay [3], 85.8%; in assay [4], 106%; in assay [5] it was 44.8%; in assay [6], 62%. Moreover, the growth in assay [7] is 50.8%; in assay [8], 55.5%; in [9], 85%; in assay [10], 90.3%.

Take `Cc1cc(N2CCN(c3ccnc4cc(Cl)ccc34)CC2)nc(NC2CCCCC2)n1`: the growth in [1] is 29.9%; in [2], 64.4%; in assay [3], 58.5%; in assay [4], 29.6%; in [5], 1.4% (active); in assay [6] it was 20.4%. The growth in [7] was 50.2%; in assay [8], 34%; in assay [9], 37.9%; in [10] it was -48.4% (active).

With `CC1=C[C@H]2c3c(c(O)c(O)c4oc(-c5ccccc5)cc(=O)c34)[C@H](c3cc(O)c(O)c4oc(-c5ccccc5)cc(=O)c34)[C@H]2C(C)(C)C1`, the growth in assay [1] was -14.4% (active); in [2], -3.14% (active); in [3], 6.91% (active); in assay [4] it was -2.06% (active); in assay [5], -31.8% (active); in assay [6], -10% (active). Besides, the growth is -12.7% (active) in assay [7], 2.87% (active) in [8], -22.8% (active) in assay [9] and 4.64% (active) in assay [10].

For the molecule `CN1C(=O)C2(SCC(C(=O)NCc3ccccc3)N2C(=O)C2CCCCC2)c2ccccc21` (stereo not given), the growth was 91% in assay [1]; 84.3% in assay [2]; 77.1% in [3]; 98.2% in assay [4]; 96% in [5]; 86.3% in [6]. In addition, the growth in assay [7] was 75.4%; in assay [8] it was 93.6%; in [9] it was 101%; in assay [10], 95.3%.

As to `CCOC(=O)C(C)(C#N)C1C=CCCC1` (stereo not given), the growth was 83.3% in [1]; 97.9% in [2]; 80.4% in assay [3]; 89.8% in [4]; 98.8% in assay [5]; 78.2% in assay [6]. Also, the growth in assay [7] is 104%; in assay [8], 92.5%; in assay [9] it was 87%; in [10] it was 106%.

With `CN(C)S(=O)(=O)c1ccc(S(=O)(=O)Nc2cccc(Cl)c2N2CCCCC2)cc1`, the growth was 84.1% in [1]; 82.9% in assay [2]; 98.7% in assay [3]; 87.9% in assay [4]; 93.6% in [5]; 72.4% in [6]. The growth was 68.7% in [7], 66.9% in [8], 87.9% in assay [9] and 106% in assay [10].

Turning to `COc1cc2c(cc1-c1c(C)noc1C)ncc1nc(C3CCOCC3)n([C@H](C)COC(F)F)c12`, the growth in [1] is 60.1%; in assay [2], 55.2%; in assay [3] it was 41.2%; in assay [4] it was 35.2%; in [5], 59.2%; in assay [6], 36.9%. The growth was 31.2% in assay [7], 36.2% in assay [8], 48% in assay [9] and 31.6% in assay [10].

For `C#Cc1cccc(NC(=O)c2ccccc2NC(=O)CCl)c1`, the growth in assay [1] is 64.4% [8.25 µM]; in assay [2], 50.1% [8.25 µM]; in [3], 99.3% [8.25 µM]; in assay [4] it was 75.8% [8.25 µM]; in [5], 98.3% [8.25 µM]; in [6], 77.4% [8.25 µM]. Besides, the growth in assay [7] is 10.6% [8.25 µM]; in [8], 92.7% [8.25 µM]; in assay [9], 87.5% [8.25 µM]; in [10] it was 114% [8.25 µM].

Values taken from PubChem BioAssay (NCI).
